Results as given in PubChem BioAssay.
For part of these data: Results with a measured potency or affinity are listed apart. Active and inactive are the calls of the source.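 How the source made its calls, unless noted: active means hit in primary screen, with calcium signal over 5 SD above buffer well mean in both duplicates; inactive means the rest.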

Experiments:
[1] = test system: TRPC4 beta (transient receptor potential cation channel C4), mouse; assay: TRPC4 cation channel opening, retest – cell-based, Fluo4 calcium, HEK293 TRPC4beta/mu-opioid, duplicates, 10 µM, confirmation (AID 2426;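 active means fluorescence ratio normalized to control raised more than 50% in primary screen plus both repeat runs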;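 on activation: percent rise of integrated ratio over buffer wells lacking compound which define 0%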); settings: Fluo4 calcium fluorescence, at 10 µM; active compounds read high
[2] = test system: transient receptor potential cation channel C4 beta (TRPC4), mouse; assay: TRPC4 cation channel opening, second retest – cell-based, second round, Fluo4, HEK293 TRPC4beta/mu-opioid, 1 µM, confirmation (AID 2461;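 active means primary screen active and over 50% activation in each of two duplicate runs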;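 on activation: 0% = wells without test compound as baseline of integrated fluorescence ratio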); settings: Fluo4 calcium fluorescence, at 1 µM; active compounds read high
[3] = test system: TRPC4 (transient receptor potential cation channel C4 beta), mouse; assay: potentiation of DAMGO EC20 TRPC4 response – cell-based, second round, Fluo-4, HEK293 TRPC4beta/mu-opioid, 1 µM, confirmation (AID 2554;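 active means primary screen hit whose fluorescence ratio, in both repeats, exceeds the weak agonist control mean by 3 SD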); settings: DAMGO EC20, Fluo-4 calcium flux, at 1 µM; active compounds read high
[4] = test system: TRPC4 beta (transient receptor potential cation channel C4), mouse; assay: potentiation of DAMGO EC20 TRPC4 response – cell-based, Fluo-4, HEK293 TRPC4beta/mu-opioid, confirmation (AID 2555;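 active means primary screen hit whose calcium fluorescence ratio, in both repeats, exceeds the weak agonist control mean by 3 SD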); settings: DAMGO EC20, Fluo-4 calcium flux, at 10 µM; active compounds read high
[5] = target: Short transient receptor potential channel 4 (Mus musculus) (UniProt Q9QUQ5); assay: blockers of DAMGO-evoked TRPC4 calcium flux – cell-based, Fluo4, HEK293 TRPC4beta/mu-opioid, confirmation (AID 2636;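 active means calcium signal cut by more than 3 SD below the full-agonist control yet still positive, in both repeats and the earlier primary screen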); settings: at 10 µM; active compounds read high
[6] = target: Short transient receptor potential channel 4 (Mus musculus) (UniProt Q9QUQ5); assay: blockers of DAMGO-evoked TRPC4 calcium flux – cell-based, second round, Fluo4, HEK293 TRPC4beta/mu-opioid, 1 µM, confirmation (AID 2637;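 active means calcium signal ratio cut to more than 3 SD under the fully stimulated control mean yet still positive, in both repeats and the primary screen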); settings: at 1 µM; active compounds read high
[7] = target: Short transient receptor potential channel 4 (Mus musculus) (UniProt Q9QUQ5); assay: potentiation of DAMGO-evoked TRPC4 calcium signal – cell-based, HEK293 TRPC4/mu-opioid, Fluo-4 calcium, EC20 DAMGO, dose response (AID 434941;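 active means earlier screen potentiator hit that boosts the TRPC4 ion channel at some dose, with a dose response; inactive means no potentiation, no dose response, or not a prior hit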;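 further: calcium entry triggered by an EC20 dose of DAMGO at the co-expressed mu-opioid receptor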)
[8] = target: Short transient receptor potential channel 4 (Mus musculus) (UniProt Q9QUQ5); assay: block of DAMGO-driven TRPC4 calcium entry – cell-based, HEK293 TRPC4/mu-opioid, Fluo-4 calcium, dose response (AID 434942;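 active means primary screen inhibitor hit that blocks the TRPC4 channel at some tested dose, yielding a dose curve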)
[9] = target: Short transient receptor potential channel 6 (Mus musculus) (UniProt Q61143); assay: TRPC6 blockade by TRPC4 inhibitor hits – cell-based, HEK293, membrane potential dye, duplicate, selectivity assay for TRPC4 inhibitor project, confirmation (AID 434948;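 active means active in primary screen and both duplicates, each dropping signal beyond three positive-control SD with fluorescence still positive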); settings: HEK293 TRPC6, membrane potential dye fluorescence, at 10 µM, stimulated with maximal-effect acetylcholine; active compounds read high
[10] = target: Short transient receptor potential channel 6 (Mus musculus) (UniProt Q61143); assay: TRPC6 opening by TRPC4 activator hits – cell-based, HEK293, membrane potential dye, duplicate, selectivity assay for TRPC4 activator project, confirmation (AID 434950;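 active means membrane potential signal rise above negative control mean plus 3 SD in both duplicates, also active in the earlier TRPC4 screen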;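 on activation: 0% = buffer only wells and 100% = acetylcholine maximal-effect wells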); settings: HEK293 TRPC6, membrane potential fluorescence, at 10 µM; activation: active compounds read high; outcome: activation
[11] = target: Short transient receptor potential channel 6 (Mus musculus) (UniProt Q61143); assay: positive modulators of mouse TRPC6 channel – HEK293 cells, membrane potential dye, duplicate, selectivity assay for TRPC4 potentiator project, confirmation (AID 434952;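 active means compound raising the membrane signal above positive-control mean plus 3 SD in both repeats, and a primary screen hit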); settings: HEK293 TRPC6, membrane potential dye fluorescence, at 10 µM, maximal acetylcholine added after compound; active compounds read high
[12] = target: Short transient receptor potential channel 4 (Mus musculus) (UniProt Q9QUQ5); assay: calcium flux activators in TRPC4/5HT1a cells, counter-screen for TRPC4 activator project, cell-based, second counter screen, HEK293 TRPC4/5HT1a, Fluo-4 (AID 434977;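 active means calcium signal rise above buffer-control mean plus 5 SD in both duplicates, and also a hit in the primary screen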;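 on activation: plate controls were assay buffer for no effect and maximal serotonin response for full effect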); settings: Fluo-4 calcium flux, at 10 µM; active compounds read high
[13] = serotonin-gated TRPC4 signal block – cell-based, second counter screen, HEK293 TRPC4/5HT1a, Fluo-4, counter-screen for TRPC4 inhibitor project, confirmation (AID 434978;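 active means primary screen active whose calcium signal fell more than 3 SD beyond the full-serotonin control mean in both duplicate plates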;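 further: serotonin given first at submaximal then at maximal dose after compound preincubation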); settings: Fluo-4 calcium flux, at 10 µM, serotonin added to trigger calcium flux; active compounds read high
[14] = test system: TRPC4 (mouse), co-expressed with 5HT1a in HEK293; assay: enhancement of serotonin-evoked TRPC4 response – cell-based, second counter screen, HEK293 TRPC4/5HT1a, Fluo-4, counter-screen for TRPC4 potentiator project, confirmation (AID 434979;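 active means signal rise over 3 SD above mean of control wells given weak agonist, in both repeats and first screen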); settings: Fluo-4 calcium flux, at 10 µM, serotonin added at its EC20 dose; active compounds read high
[15] = nonspecific calcium rise without TRPC4 – cell-based, HEK293 mu-opioid receptor line, counter-screen for TRPC4 activator project, confirmation (AID 449723); settings: HEK293 mu-opioid cells, Fluo-4 calcium fluorescence, at 10 µM; active compounds read high;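 further: counter screen cells carry the mu-opioid receptor alone and lack TRPC4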
[16] = nonspecific potentiation of DAMGO calcium response – cell-based, HEK293 mu-opioid receptor line, counter-screen for TRPC4 allosteric potentiator project, confirmation (AID 449724;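 active means calcium signal rise more than 3 SD above the low-dose agonist control mean, in both duplicate plates and the primary screen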); settings: HEK293 mu-opioid receptor cells, Fluo-4 calcium flux, at 10 µM, compound added before EC20 DAMGO stimulus; active compounds read high

Measured: activation

Short transient receptor potential channel 6 (Mus musculus), sequence (Q61143 whole entry, looked up): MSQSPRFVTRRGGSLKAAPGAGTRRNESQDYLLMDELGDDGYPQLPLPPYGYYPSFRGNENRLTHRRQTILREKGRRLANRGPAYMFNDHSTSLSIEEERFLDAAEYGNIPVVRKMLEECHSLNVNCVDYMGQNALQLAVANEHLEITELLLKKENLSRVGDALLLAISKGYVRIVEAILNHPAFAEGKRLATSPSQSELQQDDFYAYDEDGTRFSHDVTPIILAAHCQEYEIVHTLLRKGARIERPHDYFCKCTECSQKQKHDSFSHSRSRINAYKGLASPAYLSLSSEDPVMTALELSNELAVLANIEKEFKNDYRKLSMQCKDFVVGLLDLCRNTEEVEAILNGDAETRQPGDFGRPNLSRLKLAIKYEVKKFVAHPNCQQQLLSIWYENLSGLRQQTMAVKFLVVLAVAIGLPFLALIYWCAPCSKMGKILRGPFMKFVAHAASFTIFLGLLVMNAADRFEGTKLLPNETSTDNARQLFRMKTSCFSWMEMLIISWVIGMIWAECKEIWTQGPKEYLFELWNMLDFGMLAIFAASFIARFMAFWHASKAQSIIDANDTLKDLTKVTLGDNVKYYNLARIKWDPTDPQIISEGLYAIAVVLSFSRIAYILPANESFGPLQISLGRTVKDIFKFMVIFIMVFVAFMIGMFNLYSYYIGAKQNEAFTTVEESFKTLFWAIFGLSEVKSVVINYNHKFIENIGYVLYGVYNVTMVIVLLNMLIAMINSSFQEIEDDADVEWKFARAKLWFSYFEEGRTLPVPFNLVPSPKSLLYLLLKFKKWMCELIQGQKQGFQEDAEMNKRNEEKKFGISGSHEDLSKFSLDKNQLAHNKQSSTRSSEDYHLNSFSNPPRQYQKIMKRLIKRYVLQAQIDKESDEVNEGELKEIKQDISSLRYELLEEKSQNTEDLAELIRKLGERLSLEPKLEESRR
Short transient receptor potential channel 4 (Mus musculus), sequence (Q9QUQ5 whole entry, looked up): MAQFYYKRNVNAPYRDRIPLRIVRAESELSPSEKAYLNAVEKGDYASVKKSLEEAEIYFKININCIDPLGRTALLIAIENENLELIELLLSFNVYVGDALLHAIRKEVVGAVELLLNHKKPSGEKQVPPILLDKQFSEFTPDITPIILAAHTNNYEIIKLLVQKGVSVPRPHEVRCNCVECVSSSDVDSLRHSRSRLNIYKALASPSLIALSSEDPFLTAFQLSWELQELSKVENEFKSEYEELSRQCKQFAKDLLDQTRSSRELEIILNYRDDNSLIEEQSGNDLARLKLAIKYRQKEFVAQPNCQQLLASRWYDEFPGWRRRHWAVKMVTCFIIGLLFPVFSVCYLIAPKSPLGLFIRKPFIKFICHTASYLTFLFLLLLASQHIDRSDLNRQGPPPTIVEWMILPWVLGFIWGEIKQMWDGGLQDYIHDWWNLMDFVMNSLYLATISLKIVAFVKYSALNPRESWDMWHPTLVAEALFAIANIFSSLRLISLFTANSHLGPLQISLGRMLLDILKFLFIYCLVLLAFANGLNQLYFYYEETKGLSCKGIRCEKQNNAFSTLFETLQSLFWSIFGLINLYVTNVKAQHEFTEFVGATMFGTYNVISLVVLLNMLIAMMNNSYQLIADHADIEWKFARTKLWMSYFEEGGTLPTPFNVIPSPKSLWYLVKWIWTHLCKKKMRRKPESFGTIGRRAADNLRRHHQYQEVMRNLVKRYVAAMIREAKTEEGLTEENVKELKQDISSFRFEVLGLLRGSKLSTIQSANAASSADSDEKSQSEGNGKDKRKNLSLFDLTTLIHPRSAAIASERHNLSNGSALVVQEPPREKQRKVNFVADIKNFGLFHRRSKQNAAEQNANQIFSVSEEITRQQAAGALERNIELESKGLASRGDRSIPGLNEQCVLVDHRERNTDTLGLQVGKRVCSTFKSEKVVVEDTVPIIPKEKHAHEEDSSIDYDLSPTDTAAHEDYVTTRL

CCCN(CCC)CCCNC(=O)CNC(=O)c1nn(-c2ccc(OC)cc2)c(=O)c2ccccc12
active: [1] 65% | [12] 24.9%
inactive: [2] | [3] | [4] | [5] | [6] | [7] | [8] | [9] | [10] | [11] | [13] | [14] | [15] | [16]

CNC[C@H](Cc1ccccc1)NC[C@@H](Cc1cccc2ccccc12)NCCc1ccc(C)cc1
inactive: [2] | [3] | [4] | [5] | [6] | [7] | [8] | [9] | [10] | [11] | [13] | [14] | [16]
active: [1] 228% | [12] 68.3% | [15] 37.9%

CCCCC(=O)NC(=S)NNC(=O)c1ccc(Cl)cc1Cl
active: [1] 196% | [10] 31.5% | [12] 76.5% | [15] 43.7%
inactive: [2] | [3] | [4] | [5] | [6] | [7] | [8] | [9] | [11] | [13] | [14] | [16]

CN(C)CCCN(C(=O)c1ccc(S(=O)(=O)N2CCc3ccccc32)cc1)c1nc2ccc(F)cc2s1
inactive: [2] | [3] | [4] | [5] | [6] | [7] | [8] | [9] | [10] | [11] | [12] | [13] | [14] | [15] | [16]
active: [1] 79%

CCOC(=O)C1(CC2CC2)CCN(Cc2cnc(-c3ccccc3C)nc2)CC1
active: [10] 59.5%
inactive: [1] | [2] | [3] | [4] | [5] | [6] | [7] | [8] | [9] | [11] | [12] | [13] | [14] | [15] | [16]

COc1ccc(C(CNC(=O)C2CCN(S(=O)(=O)c3ccc(F)cc3)CC2)N(C)C)cc1 (stereo not given)
active: [1] 149%
inactive: [2] | [3] | [4] | [5] | [6] | [7] | [8] | [9] | [10] | [11] | [12] | [13] | [14] | [15] | [16]

O=C(NCCNC1CCC(c2ccccc2)CC1)c1cccs1 (stereo not given)
inactive: [3] | [4] | [5] | [6] | [7] | [8] | [9] | [11] | [13] | [14] | [15] | [16]
active: [1] 169% | [2] 95% | [10] 66% | [12] 103%

OCCC1CN(Cc2ccccc2-c2ccco2)CCN1Cc1ccccc1 (stereo not given)
inactive: [1] | [2] | [3] | [4] | [5] | [6] | [7] | [8] | [9] | [11] | [13] | [14] | [15] | [16]
active: [10] 63.5% | [12] 17.2%

CCCn1ncc(CN2CCC(n3nccc3NC(=O)CCc3ccccc3)CC2)c1C
active: [1] 132% | [2] 115% | [10] 36.5%
inactive: [3] | [4] | [5] | [6] | [7] | [8] | [9] | [11] | [12] | [13] | [14] | [15] | [16]

COc1c2c(cc3c1C(CC(O)Cc1ccccc1)N(C)CC3)OCO2 (stereo not given)
active: [1] 110% | [10] 43%
inactive: [2] | [3] | [4] | [5] | [6] | [7] | [8] | [9] | [11] | [12] | [13] | [14] | [15] | [16]

COc1ccc(C(CNC(=O)Cc2cccs2)N(C)C)cc1 (stereo not given)
active: [1] 102% | [2] 103% | [10] 36.5%
inactive: [3] | [4] | [5] | [6] | [7] | [8] | [9] | [11] | [12] | [13] | [14] | [15] | [16]

Cc1ccc(C)c(NC(=S)NCC(c2ccccc2)N(C)C)c1 (stereo not given)
inactive: [3] | [4] | [5] | [6] | [7] | [8] | [9] | [11] | [13] | [14] | [15] | [16]
active: [1] 260% | [2] 127% | [10] 49% | [12] 93.2%

S=C(NCCc1cnc[nH]1)NC1CCCC1
active: [1] 220% | [2] 135% | [12] 79.6%
inactive: [3] | [4] | [5] | [6] | [7] | [8] | [9] | [10] | [11] | [13] | [14] | [15] | [16]

CN(C)C(CNC(=O)Cc1ccc([N+](=O)[O-])cc1)c1ccccc1 (stereo not given)
active: [1] 161% | [2] 124%
inactive: [3] | [4] | [5] | [6] | [7] | [8] | [9] | [10] | [11] | [12] | [13] | [14] | [15] | [16]

CCN1CCN(c2ccc(S(=O)(=O)N3CCOCC3)cc2NC(=O)/C=C/c2ccc(OC)cc2OC)CC1
active: [1] 112% | [12] 6.55%
inactive: [2] | [3] | [4] | [5] | [6] | [7] | [8] | [9] | [10] | [11] | [13] | [14] | [15] | [16]
